Experimental findings from PubChem BioAssay (NCATS) are described below.

Records with an inconclusive call do not appear. Calls of active or inactive are those of the source. Unless noted, calls follow the shape of the dose curve; as a rule, active = well fitted curve in the direction sought with a large enough effect; inconclusive = small, poorly fitted or top-dose-only effect, or another doubt; inactive = no such curve, though single readings can be large; an effect the other way counts as inactive or inconclusive.

A short description of experiment [1]: Cytometric Cell-Based qHTS for Inhibitors of the mTORC1 Signaling Pathway in MEF (Tsc2-/-, p53-/-) Cells (AID 2660).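 Also: Tsc2 and p53 null MEFs carrying empty vector with compound for 24 h; percent of cells above a phospho-rpS6 to PI ratio cutoff in each well.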 In outline:
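Percent of cells positive for normalized phospho-S6 staining is reported, with the cutoff set from rapamycin (7.5 nM) versus DMSO wells. Tsc2-/-, p53-/- MEFs received compound for 24 hrs.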
For orientation: Quantitative high-throughput screening tests each substance at several concentrations.

Experiment [2] is described as follows: High Content Imaging Cell-Based qHTS for Inhibitors of the mTORC1 Signaling Pathway in MEF (Tsc2-/-, p53-/-) Cells (AID 2666).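 Also: percent of cells scored positive for phospho-rpS6 Ser235/236 immunostaining by imaging.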 The note with it: at 38.3 µM (top of the series). The method in brief:
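Inhibition of rpS6 phosphorylation is measured by immunofluorescence imaging in empty-vector Tsc2-/-, p53-/- mouse embryonic fibroblasts after 24 hrs compound exposure at 37 degree Celsius. Results are reported as % positive cells per well.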

Experiment [3] is described as follows: High Content Imaging Cell-Based qHTS for Inhibitors of the mTORC1 Signaling Pathway in MEF Cells (AID 2667).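 Also: Tsc2-/- p53-/- MEFs stably re-expressing wild-type Tsc2 exposed 24 h.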 In outline:
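Fixed-cell imaging of phospho-S6 (Ser235/236, Alexa-488) after 24 hrs of compound treatment at 37 degree Celsius. Signal was normalized to Hoechst, and thresholds from the highest and lowest wells split cells into % active versus % non-active.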

The nature of experiment [4]: Cytometry Cell-Based qHTS for Inhibitors of the mTORC1 Signaling Pathway in MEF cells (AID 2668).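 Also: Tsc2-/- p53-/- mouse embryonic fibroblasts stably re-expressing wild-type Tsc2; percent cells positive for phospho-rpS6 Ser235/236 relative to propidium iodide stain.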 The method in brief:
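Phospho-rpS6 (Ser235/236) immunofluorescence over PI signal, scored as % positive cells using thresholds from 7.5 nM rapamycin and DMSO wells, after 24 h compound exposure of WT-Tsc2-rescued Tsc2-/-, p53-/- MEFs. PI cell count recorded for viability.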

Experiment [5] addresses DNA polymerase III PolC-type (Bacillus subtilis (strain 168)) (UniProt P13267). As to the kind of experiment: qHTS Validation Assay for the Inhibitors of DNA Replication in Gram-Positive Bacteria (AID 485295).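 Also: reconstituted holoenzyme with PolC plus beta clamp SSB and primase; PicoGreen fluorescence of double-stranded DNA made on primed circular M13 template.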 The method in brief:
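Double-stranded DNA product detected by PicoGreen fluorescence after EDTA quench. Compound incubated with B. subtilis holoenzyme (PolC, beta subunit, SSB, primase) before substrate addition; primed replication of M13Gori with dNTPs and NTPs at room temperature; DMSO defines 0% inhibition.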

Experiment [6] addresses Tumor susceptibility gene 101 protein (Homo sapiens) (UniProt Q99816). As to the kind of experiment: qHTS Validation Assay for Iinhibitors of HIV-1 Budding by Blocking the Interaction of PTAP/TSG101 (AID 485342; calls by dose curve). In outline:
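Fluorescence polarization of 50 nM FITC-PTAP peptide bound to 10 uM Tsg101 binding domain was read after 20 min room-temperature incubation with compounds, in 10 mM HEPES pH 7.5, 0.15 M NaCl, 0.01% Tween 20.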

The target of experiment [7] is Beta-2 adrenergic receptor (Homo sapiens) (UniProt P07550). As to the kind of experiment: qHTS validation assay of beta-arrestin-biased ligands of beta2-adrenergic receptor (AID 485366). The method in brief:
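Screening used a titration range of up to 46 microM in a beta-arrestin recruitment Tango luciferase assay. Cells in 1% FBS medium were treated 18 hr at 37 degrees C, and luminescence was normalized to %Activity.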

In experiment [8] the target is Chromobox protein homolog 1 (Homo sapiens) (UniProt P83916). As to the kind of experiment: qHTS Validation Assay for Inhibitors of HP1-beta Chromodomain Interactions with Methylated Histone Tails (AID 488953). Also: potency is read from the fitted curve at half-maximal effect; nearly all actives have a fitted effect of over 50% in size. The method in brief:
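AlphaScreen proximity readout: streptavidin donor and Ni-chelate acceptor beads, 10 ug/mL final, 30 min dark, RT. Complex of 50 nM HP1-beta and 50 nM b-H3(1-18)K9me3 formed 30 min, then compound-treated 30 min; PBS pH 7.4/0.01% Tween-20.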

In experiment [9] the target is Methanococcus maripaludis chaperonin (MmCpn) (UniProt Q6LX38). As to the kind of experiment: High-Throughput Screening for Modulators of Cytosolic Chaperonin Activity: MmCpn Primary Screen (AID 488978).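 Also: 50 nM MmCpn enzyme hydrolysing 30 µM ATP at 37 °C.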 In outline: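 ATPase activity of 50 nM MmCpn was assayed with 30 uM ATP, 10 minutes at 37C, after a 5 min compound preincubation at room temperature. ADP production was read as HTRF emission at 590 and 665 nm.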

For experiment [10], the target named is D(1A) dopamine receptor (Homo sapiens) (UniProt P21728). As to the kind of experiment: HTS Assay for Allosteric Agonists of the Human D1 Dopamine Receptor: Primary Screen for Agonists (AID 488981). In outline:
(§1)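 Tetracycline-induced HEK293 T-REx cells force-coupled to calcium signalling were incubated overnight at 30 C and dye-loaded at room temperature. Calcium flux over 180 s after compound addition flagged agonists; a further 180 s read after EC20 dopamine flagged potentiators.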

For experiment [11] the target is unchanged. As to the kind of experiment: HTS Assay for Allosteric Agonists of the Human D1 Dopamine Receptor: Primary Screen for Potentiators (AID 488982). The method in brief:
as §1

The nature of experiment [12]: Validation screen for small molecules that induce genotoxicity in human embryonic kidney (HEK293T) cells expressing luciferase-tagged ELG1 (AID 493106). In outline:
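qHTS format; 2,000 HEK293T ELG1-luc cells/well; 23 nL compound via pin tool; 16 hr, 37 °C/5% CO2; ONE-Glo, 30 min RT; luminescence read.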

Experiment [13] is described as follows: qHTS for Inhibitors of Cell Surface uPA Generation: Validation Assay (AID 493164).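 Also: RAW 264.7 macrophage cells exposed to compound for 18 h.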 In outline: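 Compounds are titrated over seven points (2.45 nM–38.3 uM final) onto pre-plated RAW 264.7 cells and incubated for 18 h. Retained intracellular ATP, measured with ATP-Lite, indicates blocked lethal factor entry.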
In experiment [14] the target is Peptidyl-prolyl cis-trans isomerase NIMA-interacting 1 (Homo sapiens) (UniProt Q13526). As to the kind of experiment: qHTS Validation Assay to Find Inhibitors of Pin1 (AID 504536; active = well fitted inhibition curve with a large enough effect in the polarisation, with a control signal flat, not every such curve was filed as active; the % refers to the polarisation). The method in brief:
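Fluorescence polarization competition: compounds (titration) displace HiFluor-488-labeled Pin1-1b peptide from Pin1 (0.3 uM final) in pH 7.5 HEPES buffer with DTT, 10 min at room temperature; %Activity normalized to no-enzyme wells, curves fitted.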

Experiment [15] has as its target Phosphoglycerate kinase, glycosomal (Trypanosoma brucei brucei) (UniProt P07378). As to the kind of experiment: qHTS Validation Assay to Find Inhibitors of Phosphoglycerate Kinase (AID 504547). The method in brief: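 In TEA buffer (100mM, pH 7.6) containing 5mM MgCl2 and 0.01% Tween-20, the GAPDH-coupled PGK reaction proceeded for 60 minutes at room temperature before a single luminescence reading using Kinase-Glo Plus.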

Experiment [16] concerns the target phosphoglycerate mutase (Leishmania major) (UniProt Q4Q090). As to the kind of experiment: qHTS Validation Assay to Find Inhibitors of Phosphoglycerate Mutase (AID 504548).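 Also: end-point luminescence from Kinase-GloPlus after the PGAM reaction.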 The method in brief: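 Inhibition of L. major PGAM was assessed by Kinase-GloPlus luminescence following a 45-minute room-temperature reaction with enzyme at 1.25nM final.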
Experiment [17] in a line: qHTS for Inhibitors of ATXN expression: Validation (AID 588378). Also: nearly all actives have a fitted effect of over 75% in size. The method in brief:
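Luciferase luminescence (Bright-Glo) from an ATXN2-FFLuc HEK293 line after 24 h compound exposure at 37 °C, preceded by a CellTiter-Fluor fluorescence viability read. Serial dilutions of a reference ATXN2 inhibitor and a luciferase inhibitor served as controls.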

The target of experiment [18] is Glutaminase kidney isoform, mitochondrial (Homo sapiens) (UniProt O94925). As to the kind of experiment: qHTS for Inhibitors of Glutaminase (GLS): LOPAC Validation (AID 624146).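 Also: glutamate product detected by oxidase and peroxidase coupled Amplex red fluorescence gain; nearly all actives have a fitted effect of over 60% in size.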 The method in brief: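 Read-out is an Amplex red fluorescence increase coupled through glutamate oxidase and HRP, measured before and after 30 min room-temperature incubation. hKGA is in 45 mM KH2PO4 (pH 8.2) with 0.02% Tween-20; glutamine added as 1mM solution.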

A short description of experiment [19]: qHTS of Trypanosoma Brucei Inhibitors: LOPAC Validation (AID 624147). The method in brief: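 Luminescent Kinase-Glo Plus end-point after 45 min room-temperature reaction of T. brucei pyruvate kinase started with 130 uM ADP (final). Buffer TEA 50 mM pH 7.2 with KCl, MgCl2, BSA, Tween-20; titration-based qHTS with fitted concentration-effect curves.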
Experiment [20] has as its target Glucagon-like peptide 1 receptor (Homo sapiens) (UniProt P43220). As to the kind of experiment: qHTS of GLP-1 Receptor Agonists: LOPAC Validation (AID 624148).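 Also: higher luminescence signal means agonism.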 In outline:
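HEK293 cells stably co-expressing a cAMP-responsive luciferase reporter and a hypersensitive GLP-1R were plated 12 h at 37 °C and exposed to compounds for 4-6 hr at 37 °C, 5% CO2. Luminescence was read 12 min after adding detection reagent.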

Experiment [21] in a line: qHTS of Nrf2 Activators: LOPAC Validation (AID 624149). In outline:
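AREc32_Fluc cells, 1000/well, OPTI-MEM + 5% FBS, o/n 37 deg C 5% CO2; compound pin-transfer, 24 hr 37 deg C; Steady-Glo 30 min RT, luminescence read.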

Experiment [22] can be described thus: HTS Assay for Allosteric Antagonists of the Human D2 Dopamine Receptor: Hit Validation in HTRF (AID 624455). In outline: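 HTRF read-out; cells stably expressing D1 receptor; hits scored for inhibition of D1-mediated response. Primary screen: calcium flux, force-coupled inducible Hek293 Trex D2 line, antagonism vs EC80 dopamine.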
A general note: In TR-FRET formats the signal depends on donor and acceptor labels being close together.

In experiment [23] the target is Arylsulfatase A (Homo sapiens) (UniProt P15289). As to the kind of experiment: qHTS screen for enhancers of Arylsulfatase A (ASA1): LOPAC Validation Assay (AID 720538). Also: potency is read from the fitted curve at half-maximal effect. In outline: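 Enhancer assay in patient-derived MLD fibroblasts carrying ASA-I179S: 48 h compound exposure at 37 C, then 14 h room-temperature pNCS turnover (0.5 mM final) in lysis buffer. Read by fluorescence at 525/598 nm after NaOH stop.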

A short description of experiment [24]: qHTS for Activators of Parkin Expression: LOPAC Validation Assay (NLuc Reporter) (AID 720572). The method in brief:
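Cells harboring the Parkin-promoter coincidence reporter were treated for 24 h at seven concentrations. NLuc output was measured sequentially after the FLuc channel and scaled between DMSO and positive control values.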

Sequence of D(1A) dopamine receptor (Homo sapiens) (P21728 whole entry, looked up): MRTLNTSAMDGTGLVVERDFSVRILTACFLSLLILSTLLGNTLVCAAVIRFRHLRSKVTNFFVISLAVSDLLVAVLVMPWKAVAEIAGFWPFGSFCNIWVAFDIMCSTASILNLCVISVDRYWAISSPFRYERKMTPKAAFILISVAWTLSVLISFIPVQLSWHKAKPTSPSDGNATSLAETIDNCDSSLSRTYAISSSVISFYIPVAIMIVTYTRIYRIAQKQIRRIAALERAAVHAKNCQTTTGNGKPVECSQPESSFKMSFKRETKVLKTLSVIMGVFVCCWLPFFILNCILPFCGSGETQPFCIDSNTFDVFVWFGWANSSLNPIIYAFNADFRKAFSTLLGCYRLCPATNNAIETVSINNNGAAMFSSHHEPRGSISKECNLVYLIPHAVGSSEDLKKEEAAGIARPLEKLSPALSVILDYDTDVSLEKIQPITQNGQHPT
Sequence of Peptidyl-prolyl cis-trans isomerase NIMA-interacting 1 (Homo sapiens) (Q13526 whole entry, looked up): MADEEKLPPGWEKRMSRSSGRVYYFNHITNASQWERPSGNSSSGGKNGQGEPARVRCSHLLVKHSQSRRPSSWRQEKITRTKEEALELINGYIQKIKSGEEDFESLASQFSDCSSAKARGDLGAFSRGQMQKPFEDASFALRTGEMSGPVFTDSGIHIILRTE
Sequence of Chromobox protein homolog 1 (Homo sapiens) (P83916 whole entry, looked up): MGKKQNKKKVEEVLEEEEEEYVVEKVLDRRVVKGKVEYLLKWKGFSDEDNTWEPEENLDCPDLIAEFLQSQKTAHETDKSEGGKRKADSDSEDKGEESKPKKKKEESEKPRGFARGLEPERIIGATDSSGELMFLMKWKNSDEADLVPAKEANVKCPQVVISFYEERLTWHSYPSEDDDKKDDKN
Sequence of Methanococcus maripaludis chaperonin (MmCpn) (Q6LX38 1-543): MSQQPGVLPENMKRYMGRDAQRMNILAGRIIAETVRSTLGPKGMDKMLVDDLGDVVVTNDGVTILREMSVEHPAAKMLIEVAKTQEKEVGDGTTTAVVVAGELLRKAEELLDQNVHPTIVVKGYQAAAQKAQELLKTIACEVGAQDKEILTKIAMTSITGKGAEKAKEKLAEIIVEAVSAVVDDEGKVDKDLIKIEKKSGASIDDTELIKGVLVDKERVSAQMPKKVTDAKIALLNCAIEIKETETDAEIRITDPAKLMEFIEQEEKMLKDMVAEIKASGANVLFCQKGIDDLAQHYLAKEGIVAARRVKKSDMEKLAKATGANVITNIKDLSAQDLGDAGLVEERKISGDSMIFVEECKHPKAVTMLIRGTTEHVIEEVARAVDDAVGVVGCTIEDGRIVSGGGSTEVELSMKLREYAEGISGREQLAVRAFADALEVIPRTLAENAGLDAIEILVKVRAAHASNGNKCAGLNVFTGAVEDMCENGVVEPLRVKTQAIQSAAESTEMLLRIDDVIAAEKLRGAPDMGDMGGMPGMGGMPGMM
Sequence of phosphoglycerate mutase (Leishmania major) (Q4Q090 1-553): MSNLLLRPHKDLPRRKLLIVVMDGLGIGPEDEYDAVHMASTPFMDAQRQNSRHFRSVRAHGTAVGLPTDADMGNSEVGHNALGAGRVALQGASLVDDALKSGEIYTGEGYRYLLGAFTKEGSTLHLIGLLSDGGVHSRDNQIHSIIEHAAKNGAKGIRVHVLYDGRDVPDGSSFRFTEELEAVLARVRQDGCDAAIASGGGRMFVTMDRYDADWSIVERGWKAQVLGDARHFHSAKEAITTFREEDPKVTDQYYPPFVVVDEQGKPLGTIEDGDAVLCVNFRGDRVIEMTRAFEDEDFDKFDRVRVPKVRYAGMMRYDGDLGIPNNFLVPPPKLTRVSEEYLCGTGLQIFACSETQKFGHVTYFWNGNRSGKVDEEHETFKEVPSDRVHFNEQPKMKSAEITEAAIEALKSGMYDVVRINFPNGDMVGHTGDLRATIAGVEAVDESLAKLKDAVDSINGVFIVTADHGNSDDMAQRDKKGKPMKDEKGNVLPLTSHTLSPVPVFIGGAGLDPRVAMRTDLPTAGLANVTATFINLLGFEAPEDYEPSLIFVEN
Sequence of Glutaminase kidney isoform, mitochondrial (Homo sapiens) (O94925 whole entry, looked up, canonical isoform): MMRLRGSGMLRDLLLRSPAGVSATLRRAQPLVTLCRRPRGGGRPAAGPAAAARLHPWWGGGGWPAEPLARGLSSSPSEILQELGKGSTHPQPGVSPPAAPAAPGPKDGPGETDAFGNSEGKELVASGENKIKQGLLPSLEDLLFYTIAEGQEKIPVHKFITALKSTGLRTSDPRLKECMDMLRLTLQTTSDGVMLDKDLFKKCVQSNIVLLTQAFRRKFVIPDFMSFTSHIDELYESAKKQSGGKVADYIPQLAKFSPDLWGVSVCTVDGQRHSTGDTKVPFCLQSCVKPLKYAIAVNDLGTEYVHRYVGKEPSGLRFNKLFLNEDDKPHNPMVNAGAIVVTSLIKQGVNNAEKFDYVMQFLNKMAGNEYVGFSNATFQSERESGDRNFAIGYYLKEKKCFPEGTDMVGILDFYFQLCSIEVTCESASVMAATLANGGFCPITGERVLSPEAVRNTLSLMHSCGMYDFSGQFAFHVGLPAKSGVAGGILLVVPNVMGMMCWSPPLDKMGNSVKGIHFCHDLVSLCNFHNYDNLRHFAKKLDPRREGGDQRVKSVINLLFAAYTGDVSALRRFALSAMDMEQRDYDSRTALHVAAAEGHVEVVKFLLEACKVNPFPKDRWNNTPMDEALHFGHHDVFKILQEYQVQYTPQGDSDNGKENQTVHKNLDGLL
Sequence of Tumor susceptibility gene 101 protein (Homo sapiens) (Q99816 whole entry, looked up, the tested form may be a part): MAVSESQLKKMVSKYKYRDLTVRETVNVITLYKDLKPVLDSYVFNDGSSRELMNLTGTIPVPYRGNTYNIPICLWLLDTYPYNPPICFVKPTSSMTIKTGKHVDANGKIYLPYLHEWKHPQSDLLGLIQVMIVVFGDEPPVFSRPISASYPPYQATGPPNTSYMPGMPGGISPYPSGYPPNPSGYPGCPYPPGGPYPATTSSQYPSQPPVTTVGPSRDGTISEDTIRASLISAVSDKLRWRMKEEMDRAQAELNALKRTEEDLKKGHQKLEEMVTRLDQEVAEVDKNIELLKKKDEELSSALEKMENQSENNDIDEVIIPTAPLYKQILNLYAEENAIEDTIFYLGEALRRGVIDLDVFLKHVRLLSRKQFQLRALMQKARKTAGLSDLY
Sequence of Glucagon-like peptide 1 receptor (Homo sapiens) (P43220 whole entry, looked up): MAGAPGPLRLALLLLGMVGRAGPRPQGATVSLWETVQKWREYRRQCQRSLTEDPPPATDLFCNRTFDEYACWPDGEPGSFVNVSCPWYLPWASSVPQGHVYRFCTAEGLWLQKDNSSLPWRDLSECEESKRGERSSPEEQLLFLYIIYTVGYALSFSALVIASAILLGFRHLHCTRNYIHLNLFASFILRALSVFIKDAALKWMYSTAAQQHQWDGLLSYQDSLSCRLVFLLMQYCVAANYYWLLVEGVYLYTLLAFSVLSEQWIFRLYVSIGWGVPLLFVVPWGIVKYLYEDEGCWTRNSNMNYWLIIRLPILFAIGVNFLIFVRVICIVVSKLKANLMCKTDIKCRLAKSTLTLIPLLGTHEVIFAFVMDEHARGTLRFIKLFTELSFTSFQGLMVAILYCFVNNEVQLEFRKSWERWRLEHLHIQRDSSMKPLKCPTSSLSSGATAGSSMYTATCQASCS
Sequence of Arylsulfatase A (Homo sapiens) (P15289 whole entry, looked up): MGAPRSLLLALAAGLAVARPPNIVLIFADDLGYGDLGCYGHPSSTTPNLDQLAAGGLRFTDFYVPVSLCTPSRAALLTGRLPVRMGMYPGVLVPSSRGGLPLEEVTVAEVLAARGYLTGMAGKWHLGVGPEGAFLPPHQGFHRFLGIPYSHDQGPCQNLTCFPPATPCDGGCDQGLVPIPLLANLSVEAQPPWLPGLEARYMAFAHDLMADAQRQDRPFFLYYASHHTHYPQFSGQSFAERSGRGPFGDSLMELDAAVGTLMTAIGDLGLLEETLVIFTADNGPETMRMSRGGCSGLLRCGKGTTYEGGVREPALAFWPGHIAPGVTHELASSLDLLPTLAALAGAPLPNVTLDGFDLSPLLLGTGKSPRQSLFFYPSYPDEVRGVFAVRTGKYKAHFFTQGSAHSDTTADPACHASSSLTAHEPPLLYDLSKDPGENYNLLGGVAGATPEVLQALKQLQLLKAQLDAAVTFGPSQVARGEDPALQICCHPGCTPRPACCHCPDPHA
Sequence of Beta-2 adrenergic receptor (Homo sapiens) (P07550 whole entry, looked up): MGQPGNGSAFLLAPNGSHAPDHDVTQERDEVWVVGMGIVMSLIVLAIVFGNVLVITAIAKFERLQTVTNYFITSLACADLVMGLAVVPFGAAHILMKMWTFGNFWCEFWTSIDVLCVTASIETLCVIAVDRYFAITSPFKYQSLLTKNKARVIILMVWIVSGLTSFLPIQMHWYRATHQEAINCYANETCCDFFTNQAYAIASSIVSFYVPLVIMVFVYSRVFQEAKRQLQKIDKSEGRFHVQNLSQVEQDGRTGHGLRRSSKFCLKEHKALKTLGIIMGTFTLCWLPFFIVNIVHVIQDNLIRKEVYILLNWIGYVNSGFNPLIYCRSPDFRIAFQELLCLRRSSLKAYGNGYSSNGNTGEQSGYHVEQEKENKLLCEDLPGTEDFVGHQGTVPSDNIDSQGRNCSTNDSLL
Sequence of Phosphoglycerate kinase, glycosomal (Trypanosoma brucei brucei) (P07378 whole entry, looked up): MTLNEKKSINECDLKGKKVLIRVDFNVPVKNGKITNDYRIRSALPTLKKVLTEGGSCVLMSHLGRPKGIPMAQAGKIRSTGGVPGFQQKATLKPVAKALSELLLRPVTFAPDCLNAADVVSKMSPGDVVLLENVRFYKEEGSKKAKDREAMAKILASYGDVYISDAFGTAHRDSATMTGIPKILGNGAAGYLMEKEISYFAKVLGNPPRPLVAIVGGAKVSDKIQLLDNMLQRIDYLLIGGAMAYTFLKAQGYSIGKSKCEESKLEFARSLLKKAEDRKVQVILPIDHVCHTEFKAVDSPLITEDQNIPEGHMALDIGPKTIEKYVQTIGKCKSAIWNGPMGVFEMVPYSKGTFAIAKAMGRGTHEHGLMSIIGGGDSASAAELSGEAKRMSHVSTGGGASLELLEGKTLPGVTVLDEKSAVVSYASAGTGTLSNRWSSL

For the compound `CCc1ccc(/C=C2/SC(=S)NC2=O)cc1`, the compound was called inactive in experiment [1], in [2], in experiment [6], in [7], in experiment [9] and in experiment [10]. The outcome in [11], in experiment [13], in experiment [16], in experiment [19], in [20] and in [21] was inactive. Also, the compound was classed as inactive in experiment [22] and in experiment [24]. Further, the Potency entry in experiment [3], in experiment [4], in experiment [5], in experiment [12], in experiment [14] and in experiment [15] was “inactive” in each case. Also, the Potency entry in experiment [17] and in experiment [18] was “inactive” in each case. Also, the Potency in experiment [8] is 12.6 µM (active); in experiment [23] it was 15.1 µM (active).
